The list is a sample of the results.
aSyn UTR act: Activators working through SNCA 5'UTR binding (MLPCN). AID 1814. alpha-synuclein 5'UTR reporter, activators screen. activity score, % (tested at 7.5 µM), hits read low. 300,000 tested, 7.1% active; in the data active means activity score below about -60%
Numbers without * were called inactive.

SMILES | aSyn UTR act
O=C(Nc1ccccc1)Nc1ccc(-n2ccc(C(F)(F)F)n2)cc1 | -277*
CC(=O)c1sc(Nc2cccc(C)c2)nc1C | -165*
CC(C)(C)c1nnc(NC(=O)c2cccs2)s1 | -143*
C/C(=N\Nc1cccc([N+](=O)[O-])c1)c1cc(F)ccc1O | -131*
O=C(Nc1ccc2oc(=O)ccc2c1)c1cc2ccccc2o1 | -177*
CCCN1CCC(=O)N(CCSc2ccccc2)CC1 | -115*
CCc1ccc(C(=O)Nc2ccc3nc(C)ccc3c2)cc1 | -178*
Cc1cc(N(CCO)CCO)ccc1N=Nc1cc(F)ccc1F | -137*
CCOc1ccccc1NC(=O)n1ncc2c(C)cccc21 | -68*
COc1ccc(-c2cc3ccc(OCC(C)=O)cc3oc2=O)cc1OC | -125*
O=C(Nc1ccc2c(c1)Cc1ccccc1-2)c1cccnc1 | -122*
CCc1c(C(=O)N/N=C/c2ccc(OCc3ccc(F)cc3)c(OC)c2)nnn1-c1nonc1N | -128*
CCOC(=O)c1cc2c(=O)c3cc(C)ccc3oc2nc1C | -114*
Cc1cnc(NC(=O)c2sc(Nc3ccccc3)nc2N)o1 | -115*
Cc1ccc(S(=O)(=O)CCC(=O)N(CCCN2CCOCC2)c2nc3ccccc3s2)cc1 | -119*
CCN(CC)c1ccc(/C=N/Nc2nc(C)cc(=O)[nH]2)c(O)c1 | 95
O=C(Nc1ccc2ccccc2n1)c1ccc(Cl)cc1 | -145*
Nc1nc(COc2ccc3ccccc3c2)cs1 | -79*
COc1ccccc1CCC(=O)Nc1ncc(C)s1 | -83*
O=C(/C=C/c1c(F)cccc1Cl)N1CCc2ccccc2C1 | -85*
O=C(Nc1ccc2c(c1)OCCO2)c1cccc(S(=O)(=O)N2CCOCC2)c1 | -88*
Cc1cc(C(=O)CN2C(=O)c3ccccc3S2(=O)=O)c(C)n1-c1ccccc1 | 120
Cc1ccccc1Cn1nnc(C(=O)Nc2ccc3c(c2)OCCO3)c1N | -109*
Cc1ncc(CO)c(/C=N/N=C/c2ccccc2O)c1O | -89*
C=CC(C)(C)c1c(O)c(CC=C(C)C)c(O)c2c(=O)c3ccc(O)c(O)c3oc12 | 73
SMILES | aSyn UTR act
CC(C)c1ccc(NCCC(=O)c2cccs2)cc1 | -217*
CC(=O)Nc1nc(NC(=O)/C=C/c2ccccc2)n(-c2ccccc2)n1 | 79
Cc1snc(SCC(=O)c2ccc(F)cc2)c1C#N | -124*
CCOC(=O)N1CCC(NC(=O)c2oc3c(F)cccc3c2C)CC1 | -62*
CCOC(=O)c1c(C)c(C(=O)NCCc2ccccc2)c(C)n1C | -80*
CCC(C)NC(=O)CCC(=O)Nc1ccc2nc(N3CCOCC3)cc(C)c2c1 (configuration not stated) | -86*
CC(=O)NC(c1ccc(Cl)cc1Cl)c1ccc2cccnc2c1O (configuration not stated) | 86
COCCCNC(=O)c1ccc2nc(Cc3ccc(OC)cc3)oc2c1 | -95*
CCOc1cccc(C(=O)NC(=S)Nc2ccc3c(c2)OCCO3)c1 | -87*
COc1ccc(Nc2oc(-c3ccc(F)cc3)nc2C#N)cc1 | -233*
CSc1ccccc1NC(=O)CSCc1ccc(C)cc1 | -113*
O=C(COC(=O)c1ccc(Cl)nc1)c1ccc2c(c1)OCCO2 | -71*
CCC(=O)Nc1ccc(NC(=O)c2cc3ccccc3o2)c(OC)c1 | -134*
CN(/N=C/C=C/c1ccccc1)c1cc(=O)n(C)c(=O)[nH]1 | -65*
O=Cc1ccccc1OCc1ccc2c(c1)OCO2 | -258*
O=C(Nc1nc(-c2ccccn2)cs1)C12CC3CC(CC(O)(C3)C1)C2 | -68*
O=C(Oc1c(-c2ccccc2)c(=O)n2c3c(cccc13)CC2)c1cccc([N+](=O)[O-])c1 | 77
COc1ccc(OCCNC(=O)c2ccc(C)cc2)cc1 | -79*
COc1ccccc1NC(=O)c1cc2ccccc2o/c1=N\O | -129*
O=C(COc1cccc2cccnc12)Nc1ccccc1 | -174*
CC1CCc2sc(C(=O)NCc3ccccn3)cc2C1 (configuration not stated) | -112*
CCC(C)c1ccc(OCc2ccc(C(=O)O)o2)cc1 (configuration not stated) | -86*
COc1cc(NC(=O)c2c(OC)cccc2OC)ccc1NC(=O)c1cc2ccccc2o1 | -205*
Cc1ccc(-n2nnnc2Sc2nc([N+](=O)[O-])nn2C)cc1 | -71*
COc1ccc(Cc2nc(C(=O)Nc3ccccc3)cs2)cc1 | -73*
SMILES | aSyn UTR act
CCOc1cnc(-c2ccc(Cl)cc2)o1 | -105*
c1ccc(-n2ncc3c(NCCCN4CCOCC4)ncnc32)cc1 | -97*
COC(=O)c1[nH]c2ccc(F)cc2c1NS(=O)(=O)c1ccc(OC)cc1 | 100
Cc1ccccc1/C(N)=N/OC(=O)c1ccc(F)cc1 | -177*
COCc1cc(C)nc(SCC(=O)Nc2ccc(C)c(C)c2)c1C#N | -136*
O=C(c1cn(-c2ccc(Cl)c(Cl)c2)nn1)C1CC1 | -107*
O=C(Nc1nc2c(ccc3ccccc32)s1)c1ccco1 | -293*
CC(=C/c1ccccc1)/C=N/n1cnnc1 | 56
COc1ccc(/C=N/NC(=O)c2cccnc2)cc1COc1ccc(NC(C)=O)cc1 | -84*
O=C(O)c1ccccc1NN=C1CCCCC1 | -192*
N#Cc1c(NC(=O)c2cccnc2)sc2c1CCC2 | -150*
O=c1c2ccccc2sc2ccc(C#CC3(O)CCCCC3)cc12 | 104
N#C/C(=C\c1cccnc1)c1nc2ccccc2[nH]1 | -86*
CC(C)(C)C1CCC(OC(=O)c2cncc(Br)c2)CC1 (configuration not stated) | -123*
